High-throughput results: PubChem BioAssay, National Center for Advancing Translational Sciences (NCATS)
Shown are actives, neighbours in structure and some others; about 11% of the full set was active somewhere.
HEK cytotox: kills HEK 293 cells | HEK 293 viability, ATP luminescence (CellTiter-Glo), 48-72 h | Potency, µM (titrated, usually from 115 µM), for the others: at the highest dose activity change, negative = cytotoxicity, hits mostly inhibitors | hit rate 6.6% among 94,000; further: nearly all actives have a fitted effect of over 60% in size
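Pintool-delivered compounds were incubated with HEK 293 cells (250 cells/well) at 37 degree Celsius for 48 or 72 hr. ATP-dependent luminescence (CellTiter-Glo) then reported remaining viable cells.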
3T3 cytotox: kills NIH 3T3 cells; AID 1345082; hit rate 4.3% among 94,000; NIH 3T3 viability, CellTiter-Glo ATP luminescence, 48-72 h; Potency, µM (doses to about 96.7 µM), for inactives: at the highest dose activity change, negative = cytotoxicity, hits mostly inhibitors; further: nearly all actives have a fitted effect of over 55% in size
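Luminescent ATP readout (CellTiter-Glo, 10 min RT) after 48 or 72 hr compound exposure of NIH 3T3 cells seeded at 400 cells/well in 1536-well format; quantitative HTS.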
FLuc inh: inhibitors of firefly (Photinus pyralis) luciferase | Potency, µM (series often up to 115 µM), hits mostly inhibitors | P08659 | purified P. pyralis luciferase, luminescence, biochemical | hit rate 2.5% among 76,000; further: nearly all actives have a fitted effect of over 65% in size
Target sequence (P08659 whole entry, looked up): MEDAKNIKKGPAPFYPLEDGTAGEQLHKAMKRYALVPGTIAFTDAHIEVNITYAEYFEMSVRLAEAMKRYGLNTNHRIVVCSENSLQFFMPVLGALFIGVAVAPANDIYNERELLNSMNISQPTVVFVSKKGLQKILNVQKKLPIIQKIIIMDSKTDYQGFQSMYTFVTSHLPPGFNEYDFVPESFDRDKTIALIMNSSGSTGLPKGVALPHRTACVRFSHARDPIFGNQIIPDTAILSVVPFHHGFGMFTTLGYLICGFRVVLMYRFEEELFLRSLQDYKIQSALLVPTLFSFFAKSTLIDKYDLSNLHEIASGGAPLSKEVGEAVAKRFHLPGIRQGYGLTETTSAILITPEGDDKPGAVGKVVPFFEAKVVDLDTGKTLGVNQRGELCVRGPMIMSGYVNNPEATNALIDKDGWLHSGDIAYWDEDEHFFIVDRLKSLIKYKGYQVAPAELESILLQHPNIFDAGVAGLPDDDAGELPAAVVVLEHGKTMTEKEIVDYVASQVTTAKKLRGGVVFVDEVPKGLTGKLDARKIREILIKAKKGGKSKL
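Purified P. pyralis luciferase (10nM final) in 50mM Tris acetate pH 7.5, 10mM Mg acetate, 0.01% Tween-20, 0.05% BSA with 10uM D-luciferin and 10uM ATP. Compounds titrated qHTS. Luminescence imaged on CCD.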
NPR1 antag: antagonists of human natriuretic peptide receptor Npr1 | P16066 | HEK293 hNpr1 GloSensor cGMP, ANP-stimulated luminescence | Potency, µM (series often up to 46.3 µM), inactives show at the top dose activity change, negative = inhibition, usual class: inhibitors | hit rate 1.6% among 76,000 | AID 1347048; calls by dose curve; further: nearly all actives have a fitted effect of over 60% in size
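HEK293 cells stably expressing human Npr1 and cGMP GloSensor pGS-40F, loaded 2 h with 2% GloSensor reagent, given compound 30 min at room temperature. Luminescence read before and 20 min after 0.1 nM hNppA.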
Starred values were filed as active, the others as inactive; [ ] = another dose, or the depositor's remark. Unless noted, the call rests on the fitted dose curve; in most records, active means well fitted curve in the direction sought with a large enough effect; inconclusive means small, poorly fitted or top-dose-only effect, or another doubt; inactive means no such curve, though single readings can be large; an effect the other way counts as inactive or inconclusive. On the % scale 0 is the no-effect control and ±100 the full control effect; potency means the concentration at half of the fitted maximal effect.

Results for Cc1ccc2oc([C@H]3CCN(Cc4ccc(C(=O)O)cc4)C3)nc2c1 ?
HEK cytotox: -6.7%[172 µM]; 3T3 cytotox: inconclusive; FLuc inh: 70.8µM*; NPR1 antag: 2.2%[70.6 µM]

What do the screens show for `COc1ccc(C(=O)NC2CCN(c3cnn(CC4CC4)c(=O)c3)CC2)c(OC)n1`?
HEK cytotox: inconclusive; 3T3 cytotox: inconclusive; FLuc inh: inactive; NPR1 antag: -20.1%

What do the screens show for `CC1(C)[C@H]2CC[C@@H](CNC(=O)c3cccc(Cl)c3)[C@@H]1C2`?
HEK cytotox: 79.4µM*; 3T3 cytotox: inconclusive; FLuc inh: inactive; NPR1 antag: 2.0%[70.6 µM]

Results for Cn1ncc2c(C(=O)NC3CC3)cc(-c3ccccc3)nc21 ?
HEK cytotox: -8.4%[172 µM]; 3T3 cytotox: inconclusive

Results for CC(=O)Nc1ccc(S(=O)(=O)NC[C@@H]2C=C(C)[C@H](CC(=O)N3CCCC3)C[C@H]2C(C)C)cc1 ?
HEK cytotox: -22.0%; 3T3 cytotox: inconclusive; FLuc inh: inactive; NPR1 antag: 2.2%

What do the screens show for `CC(=O)N1CCCC(N2C(=O)c3c(c(C)nn3-c3ccccc3)C2C2CC2)C1` (stereo not given)?
HEK cytotox: -10.6%; 3T3 cytotox: inconclusive

How did CC(=O)Nc1cccc(-c2ccc3c(n2)CN(Cc2ccccc2)C(=O)CO3)c1 do in these assays?
HEK cytotox: inconclusive; 3T3 cytotox: inconclusive; FLuc inh: inactive; NPR1 antag: -0.4%[70.6 µM]

What do the screens show for `O=C1CC(c2noc(Cc3ccc(F)cc3)n2)CN1c1ccc(F)c(Cl)c1` (stereo not given)?
HEK cytotox: 22.4µM*; 3T3 cytotox: 17.8µM*; FLuc inh: inactive; NPR1 antag: -1.2%

Results for O=C(Cc1cccnc1)N1CC(Oc2ccccc2-c2nc(-c3cnccn3)no2)C1 ?
HEK cytotox: -7.9%; 3T3 cytotox: -24.4%

How did Cn1ncc2c(C(=O)Nc3cccc(Cl)c3)cc(-c3ccccc3C(F)(F)F)nc21 do in these assays?
HEK cytotox: inconclusive; 3T3 cytotox: -9.5%

How did COc1ccc(-c2cc(C[C@H]3CNCC[C@H]3CC(=O)NCc3ccccc3OC)no2)cc1 do in these assays?
HEK cytotox: inconclusive; 3T3 cytotox: 70.8µM*; FLuc inh: inactive; NPR1 antag: -6.3%

What do the screens show for `O=[S+]([O-])(NCC1CN(Cc2ccc(O)cc2)CC12CN(c1ccccc1)C2)c1ccccc1` (stereo not given)?
HEK cytotox: inconclusive; 3T3 cytotox: 17.8µM*; FLuc inh: inactive; NPR1 antag: -21.8%

Results for O=C(Nc1cccc(C(F)(F)F)c1)c1nc2c(o1)CCN(Cc1nccs1)CC2 ?
HEK cytotox: inconclusive; 3T3 cytotox: inconclusive; FLuc inh: 15.8µM*; NPR1 antag: 35.5µM*

Results for CSc1ccc(-c2ccc3c(c2)C(=O)N2CCN(C(=O)CCC(=O)O)C[C@H]2C(=O)N3)cc1 ?
HEK cytotox: -1.6%; 3T3 cytotox: -3.7%; FLuc inh: 31.6µM*; NPR1 antag: 3.7%

Results for CCCC(=O)Nc1cc(-c2ccncc2)nn1C ?
HEK cytotox: inactive; 3T3 cytotox: -14.0%[138 µM]

What do the screens show for `COc1ccc(C(=O)N2CCCC2c2nc(CCOc3cccc(C)c3)no2)cn1` (stereo not given)?
HEK cytotox: inconclusive; 3T3 cytotox: -22.7%; FLuc inh: inactive; NPR1 antag: -1.1%

What do the screens show for `O=C(NCCO)c1ccc(-c2ncc3cnc(C4=CCOCC4)cn23)cc1`?
HEK cytotox: inactive; 3T3 cytotox: inconclusive; FLuc inh: inactive; NPR1 antag: -1.3%[70.6 µM]

Results for COc1cccc(-c2noc(CC3CCN(C(=O)c4cc(OC)c(OC)c(OC)c4)CC3)n2)c1 ?
HEK cytotox: 44.7µM*; 3T3 cytotox: inconclusive; FLuc inh: inactive; NPR1 antag: -18.4%

What do the screens show for `CO[C@H]1[C@H](NC(=O)Cc2ccc3c(c2)OCO3)c2ccccc2C12CCNCC2`?
HEK cytotox: -9.1%; 3T3 cytotox: -5.3%; FLuc inh: inactive; NPR1 antag: 1.3%

What do the screens show for `CN(Cc1ccc(C2CCCCO2)s1)CC1CCN(CCc2ccc(F)cc2)CC1` (stereo not given)?
HEK cytotox: 44.7µM*; 3T3 cytotox: inconclusive; FLuc inh: inactive; NPR1 antag: -5.6%

What do the screens show for `COCCNc1ncccc1-c1noc([C@@H]2CCCN2Cc2ccccn2)n1`?
HEK cytotox: 22.4µM*; 3T3 cytotox: inconclusive; FLuc inh: inactive; NPR1 antag: 3.3%[70.6 µM]

What do the screens show for `COc1ccc(-c2cc(C[C@H]3CNCC[C@H]3CC(=O)N(C)Cc3ccccc3)no2)cc1`?
HEK cytotox: 31.6µM*; 3T3 cytotox: 35.5µM*; FLuc inh: inactive; NPR1 antag: -22.5%[70.6 µM]

Results for O=c1c2nc(-c3cccc(O)c3)ccc2ncn1C1CC1 ?
HEK cytotox: -28.5%[230 µM]; 3T3 cytotox: 63.1µM*; FLuc inh: inconclusive; NPR1 antag: 1.3%[70.6 µM]

What do the screens show for `Cc1ccc(Nc2ccnc(N3CCC(NC(=O)c4ccc(Cl)nc4)CC3)n2)cc1`?
HEK cytotox: 39.8µM*; 3T3 cytotox: 39.8µM*

What do the screens show for `Cc1cc(C(=O)N2CCC(Cc3nc(-c4ccccc4)n[nH]3)C2)n(C)n1` (stereo not given)?
HEK cytotox: -12.7%; 3T3 cytotox: inconclusive; FLuc inh: inactive; NPR1 antag: -6.5%

What do the screens show for `COc1ccccc1N1CCN(C(=O)C[C@@H]2C[C@@H](C(C)C)[C@H](CC#N)C=C2C)CC1`?
HEK cytotox: 35.5µM*; 3T3 cytotox: inconclusive; FLuc inh: inactive; NPR1 antag: -18.5%[70.6 µM]

Results for Fc1ccccc1-c1cc2c(cn1)CN(Cc1cccnc1)CCN2 ?
HEK cytotox: inconclusive; 3T3 cytotox: -21.8%[138 µM]; FLuc inh: 31.6µM*; NPR1 antag: -8.9%[70.6 µM]

What do the screens show for `CC(C)c1ccc(CC(=O)N2CCCc3ncc(C(=O)Nc4ccc5[nH]ccc5c4)cc32)cc1`?
HEK cytotox: 35.5µM*; 3T3 cytotox: inconclusive; FLuc inh: inactive; NPR1 antag: -5.8%

Results for Cc1nc(-c2ccccc2)n(CC(=O)Nc2ccc(F)c(Cl)c2)c(=O)c1CCO ?
HEK cytotox: 39.8µM*; 3T3 cytotox: inconclusive; FLuc inh: inactive; NPR1 antag: -26.7%

How did O=C(c1ccc2n[nH]nc2c1)N1CCC2(CC1)Nc1ccccc1NC2=O do in these assays?
HEK cytotox: -29.1%; 3T3 cytotox: -12.7%; FLuc inh: inactive; NPR1 antag: 4.7%

What do the screens show for `COc1ccccc1C(=O)N1CCCn2nc(C)c(-c3ccnn3C(C)C)c21`?
HEK cytotox: -22.1%[172 µM]; 3T3 cytotox: inconclusive; FLuc inh: inactive; NPR1 antag: -3.2%[70.6 µM]
